Screening results from PubChem BioAssay.
Compounds with a hit are over-represented: about 21% of the library has one in this group of screens.
Shiga inhibitor: blocks Shiga toxin action in Vero cells | Vero cells, Shiga toxin protein synthesis inhibition reporter | inhibition, % at 38.7 µM | 9.2% of 290,000 active | AID 2315; in the data active = inhibition mostly above about 28%, no sharp cut-off; inactive = mostly below about 43%
CHX counter: affects cycloheximide protein synthesis inhibition readout, counter-screen | cell reporter, cycloheximide protein synthesis inhibition counterscreen | max response, % | 12% of 300,000 active; in the data active = max response mostly above about 13%, no sharp cut-off; inactive = mostly below about 14%; note: read at 38.3 µM for the half of the compounds with a filed dose
Pf growth 48h: inhibits P. falciparum growth in the first generation, 48 h. 5.9% of 310,000 active. Potency, µM (series often up to 28.7 µM), most hits filed as inhibitors. P. falciparum luciferase growth in erythrocytes, 48 h
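Read-out is firefly luciferase luminescence from an integrated reporter in P. falciparum, so falling signal marks reduced parasite growth. Infected erythrocytes were at 2% hematocrit and 0.1% parasitemia (final) in Albumax-supplemented RPMI 1640.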
FBPA Giardia inh: inhibitors of Giardia lamblia fructose-1,6-bisphosphate aldolase | purified Giardia FBPA | Potency, µM (top dose mostly 59.6 µM), most hits filed as inhibitors | 0.71% of 290,000 active | AID 2451; note: nearly all actives have a fitted effect of over 55% in size
Target sequence (A8B2U2 whole entry, looked up): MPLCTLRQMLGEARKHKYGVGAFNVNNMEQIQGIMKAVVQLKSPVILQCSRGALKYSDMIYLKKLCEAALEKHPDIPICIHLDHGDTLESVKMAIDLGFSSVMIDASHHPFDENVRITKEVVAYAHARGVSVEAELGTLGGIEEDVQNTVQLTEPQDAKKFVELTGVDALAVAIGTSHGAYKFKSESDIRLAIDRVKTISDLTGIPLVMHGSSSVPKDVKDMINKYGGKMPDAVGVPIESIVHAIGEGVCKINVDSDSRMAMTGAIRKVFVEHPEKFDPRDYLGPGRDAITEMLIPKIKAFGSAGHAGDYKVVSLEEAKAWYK
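40 nM FBPA preincubated 10 min at RT with compound (up to 57.5 uM final), then substrate plus GAPDH/TPI/NAD/arsenate coupling and diaphorase/resazurin added. Fluorescence read after 20 min at RT, 525/598 nm.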
Pf growth 96h: P. falciparum growth inhibition at 96 hour, primary screen for plastid delayed-death inhibitors | 6.9% of 320,000 active | Potency, µM (titrated, usually from 28.7 µM), actives largely listed as inhibitors | P. falciparum luciferase reporter growth, 96 h
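Readout is luminescence from an integrated firefly luciferase in P. falciparum. Red cells, 2% hematocrit and 0.05% parasitemia final, were cultured with compound through two parasite generations (96 hours) at 37 C, 5% CO2.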
NS1 inh: inhibitors of influenza NS1 protein function. Potency, µM (highest dose often 46.1 µM). 0.4% of 270,000 active; calls by dose curve; note: actives are rising curves; nearly all actives have a fitted effect of over 50% in size
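A cell-based growth assay was used: compounds that relieve NS1-induced slow growth of budding yeast raise OD600. Assay medium was yeast nitrogen base with ammonium sulphate and -URA supplement, pH 6.0, with 2% galactose.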
Numbers stand for hits; - = inactive; ? = inconclusive; . = no result shown; + = active, no number; [ ] = remark or other dose. Unless noted, calls come from the whole dose curve; as a rule, active = well fitted curve in the direction sought with a large enough effect; inconclusive = small, poorly fitted or top-dose-only effect, or another doubt; inactive = no such curve, though single readings can be large; an effect the other way counts as inactive or inconclusive.

SMILES	Shiga inhibitor	CHX counter	Pf growth 48h	FBPA Giardia inh	Pf growth 96h	NS1 inh
Nc1cc(-c2nc3ncccc3o2)ccc1Cl	60.3	59.0	-	-	-	-
CN(C)c1ccc(NC(=O)CSc2nc3ccccc3c(=O)n2CC2CCCO2)cc1 (configuration not stated)	-	-	-	-	4.1µM	-
O=C(CN1C(=O)C2CC=C(Cl)CC2C1=O)Nc1ccc(C(=O)O)cc1 (configuration not stated)	-	-	-	-	13µM	-
CN=c1scc(-c2ccc(Br)cc2)n1C	-	-	-	-	.	-
Cc1c(C)c2c(OCC(=O)N[C@@H](CC(C)C)C(=O)O)cc3c(c2oc1=O)CCC(C)(C)O3	-	-	?	-	?	-
Cc1nnc(NC(=O)C2CCN(C(=O)c3ccco3)CC2)s1	-	-	-	-	-	-
CCN(CC)C(=O)CSc1nc2cccnc2n1-c1ccccc1OC	-	-	-	-	?	-
Cc1cc(C(C#N)c2ccccc2F)n2ncnc2n1 (configuration not stated)	-	-	-	-	-	-
Cc1ccc(SCc2c(-c3ccccc3)nn(C)c2Cl)cc1	-	-	.	-	?	-
Cc1ccccc1NC(=S)NC1CCCC1	-	-	?	-	?	-
COc1ccc(N(CC(=O)N2CCN(c3ccccc3)CC2)S(=O)(=O)c2c(C)noc2C)cc1	-	-	.	-	-	-
CCOc1ccc(C(=O)NCC2OCCc3ccccc32)cc1 (configuration not stated)	+	25.3	-	-	-	-
COc1ccc(NC(=O)Nc2ccc3c(c2)CCC3)c(OC)c1	-	-	-	-	-	-
COc1ccccc1CCNC(=O)C(=O)Nc1cc2c3c(c1)CC(=O)N3CCC2	.	.	1.2µM	.	1µM	.
COc1ccc(N(C(=O)Cn2nnc(-c3ccccc3F)n2)C(C(=O)NCC2CCCO2)c2ccc(Cl)cc2)cc1 (configuration not stated)	-	-	-	-	-	-
CCCc1cc(C(=O)NC2CCCN(Cc3ccccc3F)C2)no1 (configuration not stated)	-	-	-	.	10µM	-
COc1ccc(S(=O)(=O)N2CCC(NC(=O)C(Cc3cccc(OC)c3OC)NC(C)=O)CC2)cc1 (configuration not stated)	-	-	-	-	-	-
CC(=O)c1ccc(NC(=O)N2CCc3ccccc3C2)cc1	109	29	-	-	-	.
Cc1cc(N2CCN(C(=O)c3ccco3)CC2)n2nc(-c3cccc(Cl)c3)cc2n1	-	-	9.3µM	-	-	-
CC(C)C(c1nnnn1Cc1cccs1)N1CCN(C2CCCC2)CC1 (configuration not stated)	-	-	-	-	?	?
CC1CCN(CCOCCOc2ccc(Br)cc2Cl)CC1	-	-	-	-	-	-
O=C(CN1C(=O)/C(=C/c2ccco2)SC1=S)Nc1ccc(O)c(C(=O)O)c1	-	-	-	.	14.7µM	-
Cc1ccc2nc(N3C(=O)C(O)=C(C(=O)c4ccc(C)o4)C3c3ccco3)sc2c1 (configuration not stated)	.	.	-	.	6.7µM	.
Cc1nn(-c2nnc(NCc3ccccc3)nn2)c(C)c1Br	-	-	0.59µM	?	0.33µM	-
CCN(CC(=O)Nc1ccccc1C(F)(F)F)C(=O)c1cc(S(=O)(=O)N2CCCCCC2)ccc1OC	.	.	?	.	-	.
SMILES	Shiga inhibitor	CHX counter	Pf growth 48h	FBPA Giardia inh	Pf growth 96h	NS1 inh
CCOC(=O)c1c(C)[nH]c(C)c1C(=O)CSc1ncccn1	-	-	-	-	.	-
Cc1cccc(N2C(=O)C(O)=C(C(=O)c3cccs3)C2c2ccc(C(C)C)cc2)n1 (configuration not stated)	-	-	-	-	-	-
C=CCC1C=CC(OC(=O)OCC)C(COC(=O)OCC)O1 (configuration not stated)	.	.	.	-[12.9 µM]	.	.
N#CCCN(C(=O)COC(=O)c1ccc(S(=O)(=O)N2CCCC2)cc1)c1cccc(Cl)c1	.	.	-	.	?	.
COC(=O)C1=NN(c2ccccc2)C2(S1)S/C(=C\c1ccccc1)C(=O)N2c1ccccc1 (configuration not stated)	-	-	13.1µM	-	.	-
CCCCn1c(CN2CCN(C(=O)c3ccco3)CC2)nc2c1c(=O)n(C)c(=O)n2C	-	-	?	-	13µM	-
CC(Sc1ccccc1)C(=O)NNC(=O)c1csc(N2CCOCC2)n1 (configuration not stated)	.	.	-	.	-	.
CN(C)c1ccc(NC(=O)Nc2cccc3ccccc23)cc1	76.7	35.6	-	-	?	-
CC(NC(=O)[C@H](NC(=O)[C@@H]1Cc2ccccc2CN1)c1ccccc1)c1ccccc1 (some centres not stated)	-	-	-	?	?	-
COCCOc1ccc(C(F)(F)F)cc1NC(=O)c1ccccc1	-	-	-	-	-	-
Nc1c(C(=O)Nc2ccc(Br)cc2)sc2nc(-c3ccco3)ccc12	38	29	-	-	-	-
CN(C)/C=N/c1sc2c(c1C(N)=O)CCCC2	-	-	?	-	-	.
C/C(CC(C)(C)C1CCCCC1)=N\NC(N)=S	-	-	.	-	2.9µM	-
Cc1sc2ncnc(N3CCC(C(=O)N(CC(C)C)c4nc5ccccc5s4)CC3)c2c1C	.	.	?	.	3.7µM	.
CC(=O)c1ccc(-c2nnc(CCC(=O)N3CCCC(C(=O)CC(C)C)C3)o2)s1 (configuration not stated)	80	34	-	-	-	-
C=CCNc1nc(-c2sc(NC(=O)CC)nc2C)cs1	96	36	?	?	-	-
CSc1ccc(Cc2ccc(Cl)cc2Cl)nn1	-	22	-	-	-	-
Cn1cccc1CC(=O)N/N=C/c1ccc(C(C)(C)C)cc1	54	22	-	-	-	-
O=C(Nc1cccc(Cl)c1)c1ccc2ncsc2c1	90.3	43.9	-	-	-	-
CN(Cc1nc2ccccc2n1C)S(=O)(=O)c1ccc(Cl)cc1	-	-	-	-	-	-
Cc1c(Cl)c(C(=O)NNC(=S)NCc2ccco2)nn1C	-	-	-	-	-	-
CCc1ccc(/C=C/C(=O)c2c(C)cc(C)[nH]c2=O)cc1	-	-	9.28µM	-	-	-
CCCCN(C)C(=O)C1CCN(CCCc2ccccc2)CC1	-	-	2.33µM	-	.	-
Cc1nc(NC(=O)c2cncc(Br)c2)ccc1Br	.	-	-	-	?	-
COc1ccc(OC)c(NC(=O)NNC(=O)CCCOc2ccc(Cl)cc2C)c1	-	-	-	-	?	-
SMILES	Shiga inhibitor	CHX counter	Pf growth 48h	FBPA Giardia inh	Pf growth 96h	NS1 inh
C/C(=N\OC(=O)C1CC1)C1CC1c1ccc(F)cc1 (configuration not stated)	-	-	-	-	-	.
COC(=O)c1ccccc1NC(=O)CSc1ncn[nH]1	-	-	-	-	-	-
N[C@@H](Cc1c[nH]c2ccc([N+](=O)[O-])cc12)C(=O)O	.	.	.	.	.	-
CCOc1cccc(/C=N/Nc2ccc(S(=O)(=O)N(CC)CC)cn2)c1O	-	-	2.9µM	-	2.6µM	-
Cc1onc(-c2ccccc2)c1C(=O)Nc1sc2c(c1C#N)CCC(C)C2 (configuration not stated)	-	-	-	-	?	-
CCN1C(=O)[C@H]2[C@H]3[C@H](O)[C@H](O)C/C(=N/OC)[C@@H]3CC[C@@H]2C1=O	.	.	.	-[12.9 µM]	.	.
